# High-throughput results: PubChem BioAssay, National Center for Advancing Translational Sciences (NCATS)
# KB-V1 cytotox – qHTS assay for MDR1-selective chemotherapeutics: Primary screen using the drug-selected MDR subline cells KB-V1; KB-V1 MDR cells viability, CellTiter-Glo, 72 h; Potency, µM (doses to about 46.1 µM), usual class: cytotoxic; 400,000 compounds, 3.4% hits; further: on the % scale 0 is the no-effect control and ±100 the full control effect; nearly all actives have a fitted effect of over 60% in size
#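 Luminescent ATP read-out (CellTiter-Glo, 10 min) measures survival of drug-selected KB-V1 MDR cells after 72 h, 37 degrees C compound exposure. Medium: phenol-red-free DMEM, 10% FBS. Values from fitted concentration-response curves.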
# SW480 rereplic – A quantitative high throughput screen for small molecules that induce DNA re-replication in SW480 colon adenocarcinoma cells | SW480 DNA re-replication, Hoechst DNA content imaging, 48 h | Potency, µM (highest dose often 46.1 µM), for inactives: top-dose re-replication activation, actives largely listed as activators | 340,000 compounds, 1.8% hits; further: % of control where 0% means no effect; nearly all actives have a fitted effect of over 55% in size
#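 Per well, 250 cells were exposed to pinned compound for 48 hr. Nuclear DNA was visualised with Hoechst (40 min, 37 C) and total object intensity recorded by fluorescence scanning.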
# MCF10A rereplic – A quantitative high throughput screen for small molecules that induce DNA re-replication in MCF 10a normal breast cells | MCF 10A DNA re-replication, Hoechst nuclear intensity, 48 h | Potency, µM (top dose mostly 46.1 µM), inactives show at the highest dose activity, positive = re-replication, hits mostly activators | 350,000 compounds, 2.9% hits; further: % of control where 0% means no effect; nearly all actives have a fitted effect of over 50% in size
# KB-3-1 cytotox – qHTS assay for MDR1-selective chemotherapeutics: Primary screen using the parental adenocarcinoma cell KB-3-1 | KB-3-1 viability, CellTiter-Glo ATP luminescence, 72 h | Potency, µM (series often up to 46.1 µM), hits mostly cytotoxic | 400,000 compounds, 1.4% hits; further: on the % scale 0 is the no-effect control and ±100 the full control effect; nearly all actives have a fitted effect of over 60% in size
#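 Using CellTiter-Glo luminescence, growth of non-resistant KB-3-1 adenocarcinoma cells is assessed 72 h after pin-tool compound addition at 37 °C. Normalized responses across the concentration series yield fitted curves.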
# HT1080NT lethal – qHTS for induction of synthetic lethality in tumor cells producing 2HG: qHTS for the HT-1080-NT fibrosarcoma cell line; 360,000 compounds, 1.6% hits; AID 686970, 2013; Potency, µM (highest dose often 46.1 µM), for inactives: top-dose activity, negative = less viability, hits mostly cytotoxic; HT-1080-NT fibrosarcoma viability, CellTiter-Glo ATP luminescence, 48 h;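 further: NT is the 2HG producing partner of a matched IDH1 knockdown line; 0% = DMSO-treated cells and -100% = media-only wells without cells; nearly all actives have a fitted effect of over 55% in size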
#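 Read-out is CellTiter-Glo luminescence after 10 minutes at room temperature, following 48 hours' compound treatment of HT-1080-NT cells (750 cells/well, RPMI, 5% FBS, 37 degrees C).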
# HT1080 IDH1KD tx – qHTS for induction of synthetic lethality in tumor cells producing 2HG: qHTS for the HT-1080-IDH1KD cell line | HT-1080 IDH1 knockdown viability, ATP luminescence, 48 h | Potency, µM (doses to about 46.1 µM), for inactives: at the highest dose activity, negative = toxicity, hits mostly cytotoxic | 360,000 compounds, 2% hits | AID 686971, 2013;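 further: 0% = DMSO wells and -100% = cell-free medium wells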
#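 Using the IDH1-knockdown HT-1080 line run in the same batch and compound series as the NT line, viability after 48 h at 37 °C was determined by CellTiter-Glo luminescence and expressed as % activity.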
# An asterisk follows results filed as active; i = inactive; u = inconclusive; x = not tested or not shown; ! = a repeat was not active; [ ] = dose if it differs, or a comment. Most compounds without a hit are left out; they make up all but 8% or so of the library. The call rests on the fitted dose curve; in most records, active means well fitted curve in the direction sought with a large enough effect; inconclusive means small, poorly fitted or top-dose-only effect, or another doubt; inactive means no such curve, though single readings can be large; an effect the other way counts as inactive or inconclusive. Potency means the concentration at half of the fitted maximal effect.
SMILES,KB-V1 cytotox,SW480 rereplic,MCF10A rereplic,KB-3-1 cytotox,HT1080NT lethal,HT1080 IDH1KD tx
O=C(c1cc2c(c(-c3cccc(-c4ccncc4)c3)n1)[C@@H](CCO)N(C(=O)c1ccc3c(c1)OCO3)C2)N1CCOCC1,i,x,x,i,-13%,7%
Cc1ccc(C)c(S(=O)(=O)N2CCN(c3nc(-c4cccnc4)nc4ccccc34)CC2)c1,i,-2%,0.65µM*,u,-20%,-7%
COc1cc(C(=O)N/N=C(\c2ccccc2)c2ccccn2)cc(OC)c1OC,i,u,18µM*,u,u,u
Cc1ccc(NC(=O)Cn2c(=O)ccc3cc(S(=O)(=O)N4CCC(C)CC4)ccc32)cc1Cl,i,x,x,i,x,x
CC(=O)c1ccc(Nc2nc(C(N)Cc3ccc(N)cc3)cs2)cc1 (stereo not given),i,x,x,i,-7%,0%
CCCN(CCC)S(=O)(=O)c1ccc(C(=O)OCCN2C(=O)c3cccc4c(N5CCOCC5)ccc(c34)C2=O)cc1,15µM*,-383%,-14%,i,11%,20%
CCOC(=O)c1cc(-c2ccccc2)n(-c2cccc(C(=O)N(C)c3ccc(C)cc3)c2)c1C,u,x,x,16µM*,x,x
O=C1c2cc3ccccc3c(-c3ccccc3)c2C(=O)N1c1ccccn1,13µM*,-4%,-2%,i,2%,1%
O=C(COC(=O)CNC(=O)c1ccc([N+](=O)[O-])o1)Nc1ncc(C(F)(F)F)cc1Cl,u,8%,16µM*,i,-21%,-25%
COc1ccc2c(=O)c3c(=O)n(Cc4ccco4)c(C(C)C)nc3oc2c1,21µM*,-5%,16%,i,3%,-9%
COc1ccc(NS(=O)(=O)c2cc(NC(=O)c3cnc(C)cn3)ccc2N2CCCC2)cc1,4.6µM*,79%,17%,i,-19%,0%
COc1ccc(OCC(=O)c2c(O)c3ccccc3oc2=O)cc1,21µM*,-1%,u,u,-5%,-1%
Cc1cccc(N(C(=O)c2snc(C(N)=O)c2N)C(C(=O)NCc2ccccc2)c2ccncc2)c1 (stereo not given),i,u,u,18µM*,18µM*,u
O=C1NC(=S)S/C1=C\c1ccc(SCc2ccccc2)o1,u,u,3.7µM*,u,-13%,-16%
CCOc1ccccc1N=C1SCC(C)N1C(=O)C1CCN(c2ncnc3sc(C)c(C)c23)CC1 (stereo not given),u,0%,16%,i,3%[9.24 µM],-3%
COc1ccc(CCNC(=O)Cn2c(-c3ccc(F)cc3)cc(C(C)=O)c2C)cc1OC,i,x,x,i,x,x
Cn1c(O)c(N=NC(=O)c2cc(-c3cccs3)nc3ccccc23)c2ccccc21,u,1%,u,i,-8%,-19%
O=C(CSc1nc(=O)n(CCCN2CCOCC2)c2c1CCC2)Nc1ccccc1F,i,-100%,1%,i,-1%,-6%
CCCCCn1c(=O)[nH]c2cc(C(=O)NCc3ccc(F)cc3)ccc2c1=O,i,x,x,i,x,x
CN(C)CCNC(=O)c1ccc2c(=O)n(Cc3ccc(Cl)cc3)c(=S)[nH]c2c1,i,23µM*,u,i,23µM*,u
COc1ccc(-n2nc3c(c2NC(=O)C(C)Cl)CSC3)cc1 (stereo not given),i,2%,14%,i,2%,0%
Cc1ccc(NC(=O)C2CCN(S(=O)(=O)c3ccc4c(c3)OCCCO4)CC2)nc1,u,-6%,10%,16µM*,u,-14%
COCCCC/C(=N\OCCN)c1ccc(C(F)(F)F)cc1,u,8%,-12%,u,u,18µM*!
Cc1ccc(S(=O)(=O)Nc2cc3c(cc2NCc2ccccc2)n(C)c(=O)n3C)cc1,i,x,x,i,x,x
Cc1cc(S(=O)(=O)Nc2cccc(C(=O)O)c2)c(C)c(S(=O)(=O)c2ccccc2)c1,i,x,x,i,x,x
SMILES,KB-V1 cytotox,SW480 rereplic,MCF10A rereplic,KB-3-1 cytotox,HT1080NT lethal,HT1080 IDH1KD tx
COCCNC(=S)N1CCN(c2nc(-c3ccccc3)cs2)CC1,i,-10%,1%,i,u,-6%
Fc1ccc(Nc2ncnc3onc(-c4ccc(Cl)cc4)c23)cc1Cl,i,x,x,i,x,x
Cc1cc(NCCNC2=CC(=O)CCC2)nc2ccccc12,i,-5%,-4%,i,7%,4%
CCCCCCCCCCCC(=O)N(CCO)CCO,x,10%,28%,x,x,x
C=CCc1cccc(CNc2nc3ccccc3n2C(C)C)c1O,u,-9%,u,i,u,11µM*
COc1ccc(OC)c(-c2nnc3n2N=C(c2ccc(OC)c(OCC4CC4)c2)CS3)c1,4.6µM*,2.3µM*,u,0.92µM*,x,x
CCOC(=O)C1(CCc2ccccc2)CCN(Cc2cccc3nccnc23)CC1,i,12%,23%,i,-3%,-13%
COc1cc2c(cc1OC)C(=O)N1[C@H]3c4cc(Cl)ccc4OC[C@@H]3[C@H](c3ccccc3)[C@]1(C)C(=O)N2,u,u,9.2µM*,u,-11%,u
O=C(N/N=C/c1ccc(N2CCCCC2)o1)c1ccccc1,i,u,23µM*,u,-26%,u
COc1ccc(CCNC(=O)c2ccc3c(c2)ncn3-c2ccc(C)cc2C)cc1OC,i,x,x,i,x,x
O=C(NNC1=C(C(=O)C(F)(F)F)CCC1)c1ccc(Cl)cc1,i,2%,-4%,i,u,7.9µM*
Cc1ccc(NC2=C(Cl)C(=O)c3ccccc3C2=O)cc1,i,4.1µM*,7.3µM*,u,3%,-6%
COc1ccc(NC(=O)C2C3CCC4C(CCC32)C4(Cl)Cl)cc1 (stereo not given),i,-31%,-40%,i,1%,-11%
Cc1nc(NC(=O)c2ccc(-c3cc4ccccc4oc3=O)cc2)ccc1Br,i,1%,-2%,i,-2%,0%
